The campaign covered roughly 44,000 compounds. Fewer than 10 were called active. Calls follow the shape of the dose curve; as a rule, active = well fitted inhibition curve with a large enough effect; inconclusive = small, poorly fitted or top-dose-only effect; inactive = flat fitted curve, though single readings scatter. These entries were drawn from the full list. Entries that show only a call come without a potency.

This assay deals with Tumor susceptibility gene 101 protein (Homo sapiens) (UniProt Q99816). Kind of assay: qHTS Validation Assay for Inhibitors of HIV-1 Budding by Blocking the Interaction of PTAP/TSG101: Sytravon Library Screen. To be noted: Fluorescence polarization, FITC-PTAP peptide/Tsg101, 20 min; series mostly up to 115 µM. The source says: Stages of the HIV-1 replication cycle, specifically virus assembly and release, provide underexploited targets for the development of novel antiviral inhibitors. The late stages of HIV-1 replication are mediated by the Gag precursor protein, Pr55Gag. Expression of Pr55Gag is both necessary and sufficient for the production of virus-like particles from Gag-expressing cells. The Gag protein hijacks key host proteins involved in endocytic machinery of the host cell to promote endosomal processing and viral budding. The budding process requires a direct interaction between a […] (PTAP) motif in the p6 domain of Gag and the cellular endosomal sorting protein known as Tsg101. In this way, the Gag PTAP motif promotes the host cells to recruit viral particles to the plasma membrane where the new viral particles are released, effectively turning the host cells into viral factories. A fluorescence polarization assay has been developed to quantitatively measure the PTAP-Tsg101 interaction which can be used to screen for inhibitors of this interaction. This assay was run against the NCGC Sytravon Library collection. NIH Molecular Libraries Probe Production Network [MLPCN] NIH Chemical Genomics Center [NCGC] Grant: R03 MH087464-01A1 PI Name: Dr. Eric Freed, NCI
Sequence of Tumor susceptibility gene 101 protein (Homo sapiens) (Q99816 whole entry, looked up): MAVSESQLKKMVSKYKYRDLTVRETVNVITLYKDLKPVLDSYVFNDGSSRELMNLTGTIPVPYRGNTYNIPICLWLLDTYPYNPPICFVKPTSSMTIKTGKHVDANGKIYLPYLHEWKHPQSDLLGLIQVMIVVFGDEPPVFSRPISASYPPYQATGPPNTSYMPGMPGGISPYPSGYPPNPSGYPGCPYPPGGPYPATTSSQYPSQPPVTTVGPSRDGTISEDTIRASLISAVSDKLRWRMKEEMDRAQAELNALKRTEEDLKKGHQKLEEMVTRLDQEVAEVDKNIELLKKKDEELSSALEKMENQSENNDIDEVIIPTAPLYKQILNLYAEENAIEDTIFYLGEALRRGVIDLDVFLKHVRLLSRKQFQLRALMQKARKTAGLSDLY
Two uL of the Tsg101 binding domain in buffer (10 mM HEPES pH 7.5; 0.15 M NaCl, 0.01% Tween 20; 3 mM EDTA;0.1 mM TCEP) was dispensed into Greiner black MB 1536-well plates (final concentration 10 uM). Then, 23 nL of compounds or DMSO were delivered to each well using a pin tool. Finally, 2 uL of a FITC-labeled peptide containing the PTAP motif (1) in the same buffer was dispensed (50 nM final concentration) and the binding was allowed to proceed for 20 min. at r.t. Fluorescent polarization was determined using FITC excitation and polarized emission filters on a Perkin Elmer Envision. Assay cut-off (positive/negative criteria): Actives defined by CRC class, <25 µM; Efficacy <60% inhibition. The total fluorescent intensity from S and P channels will be used to flag fluorescent compounds.
In general terms: qHTS replaces the single test concentration by a dilution series.
`Cc1ccccc1CNC(=O)CCc1cn(Cc2ccccc2C)c2ccccc12`: the Potency entry is “inactive”.
Turning to `CCOC(=O)c1[nH]c(C)c(CCC(=O)NCc2ccccc2C)c1C`, the Potency entry is “inactive”.
To `CCCCOC(=O)/C(C#N)=C/c1ccc(-c2cccc(C(F)(F)F)c2)o1` belongs “inactive”.
For `CCOC(=O)c1c(C)oc2ccc(N(C(=O)c3ccncc3)S(=O)(=O)c3ccc(CC)cc3)cc12`, the Potency entry was “inactive”.
For `Cc1ccccc1-c1nc2scc(CCNC(=O)C(=O)Nc3ccc(F)cc3F)n2n1`, the Potency result was “inactive”.
For the compound `Cc1oc(C)c2c(=O)cc(-c3ccc4c(c3)OCO4)cc(OC(=O)c3ccc(Cl)cc3)c12`, the Potency entry was “inactive”.
With `COc1cc(CN(C(=O)c2ccccc2Br)c2ccccn2)cc(OC)c1OC`, the Potency entry was “inactive”.
On to `CCOC(=O)C1CCCN(C(=O)c2ccc(-n3ccc4ccccc43)s2)C1` (centres undefined), for which the Potency entry is “inactive”.
In the case of `COc1cc(Cl)c(C)cc1NC(=O)CCc1nc2cccnc2n1Cc1cccs1`, the Potency entry was “inactive”.
Under `CC1CCc2noc(NC(=O)c3ccc([N+](=O)[O-])cc3)c2C1` (centres undefined) stands “inactive”.
To `CSc1nn(Cc2cccc(C)c2)c(N)c1S(=O)(=O)c1ccccc1` belongs “inactive”; to `CCc1nn(CC(=O)Nc2cc(C)cc(C)c2)c(=O)c2cc3sccc3n12`, “inactive”; to `Cc1ccc(Cl)cc1N1CCN(C(=O)c2cccn3c(=O)c4cc(Cl)ccc4nc23)CC1`, “inactive”.
To `COc1cccc(CNC(=O)CCc2nc(-c3ccc(C)cc3)no2)c1` belongs “inactive”; to `CC(=O)Nc1ccc(NC(=O)C2CCCN(S(=O)(=O)c3ccc4c(c3)CCCC(=O)N4)C2)cc1` (centres undefined), “inactive”.
For `CN1CCN(c2oc(-c3ccc(COc4ccc(Cl)cc4)o3)nc2C#N)CC1`, the Potency result was “inactive”.
Take `COc1ccc(Cc2nc3ccc(C(=O)NCc4ccccc4C)cc3o2)cc1`: the Potency entry is “inactive”.
For the compound `COc1ccccc1CNC(=O)c1ccc(NC(=O)N2CC(C)Sc3ccccc32)cc1` (centres undefined), the Potency entry is “inactive”.
With `Cc1cc(C)cc(NC(=O)c2cnc3sc(N4CCCC4)nn3c2=O)c1`, the Potency result is “inactive”.
To `COc1ccc2c(CNCCc3ccccc3C)c(C(=O)O)n(Cc3ccccc3C)c2c1` belongs “inactive”.
On to `CCOC(=O)c1ccc(NC(=O)CCS(=O)(=O)c2ccc3c(c2)oc(=O)n3C)cc1`, for which the Potency entry is “inactive”.
To `COc1ccc(NC(=O)c2sc3nc[nH]c(=O)c3c2C)cc1` belongs “inactive”; to `CCc1ccccc1N(C)C(=O)C1CCCN(c2ncnc3onc(-c4ccc(F)cc4)c23)C1` (centres undefined), “inactive”; to `CCCCn1cc(S(=O)(=O)c2ccc(OCC)cc2)c(=O)c2cc(OC)c(OC)cc21`, “inactive”.
Regarding `Cn1c(=O)sc2cc(NS(=O)(=O)c3ccc(C(C)(C)C)cc3)ccc21`, the Potency entry was “inactive”.
On to `COC(=O)CN1C(=O)CSc2ccc(S(=O)(=O)Nc3cc(C)ccc3C)cc21`, for which the Potency result is “inactive”.
For `CCOCCCNC(=O)c1c(NC(=O)Cc2coc3c(C)c(C)ccc23)sc2c1CCC2`, the Potency entry is “inactive”.
With `CC1CCC(N2CC(=O)N(CCC3=CCCCC3)C(c3ccc(F)cc3)C2=O)CC1` (centres undefined), the Potency result is “inactive”.
Take `CCOC(=O)c1cc2c(=O)n3ccccc3nc2n(CC2CCCO2)c1=NC(=O)c1ccccc1F` (centres undefined): the Potency entry is “inactive”.
As for `O=C(CN1C(=O)COc2ccc(S(=O)(=O)N3CCCCCC3)cc21)N1CCN(c2cccc(C(F)(F)F)c2)CC1`, the Potency result was “inactive”.
As to `Cc1cc2c(cc1C)C(c1cccc(OC(C)C)c1)CC(=O)N2` (centres undefined), the Potency entry was “inactive”.
Under `O=C(CSCc1cnn(-c2ccccc2)c1-n1cccc1)NCc1ccc(Cl)cc1` stands “inactive”; under `COc1ccccc1N1CCN(C(=O)C2CCN(S(=O)(=O)c3c(C)noc3/C=C/c3ccc(C)cc3)CC2)CC1`, “inactive”; under `CC(=O)Nc1ccc(NC(=O)c2cc3sccc3n2Cc2ccc(F)cc2)cc1`, “inactive”.
As to `CC(C)Cn1c(C2CC(=O)N(c3ccccc3Cl)C2)nc2ccccc21` (centres undefined), the Potency result is “inactive”.
Under `COc1ccccc1-n1c(-c2ccc(C)cc2)cn2c3c(=O)n(C)c(=O)n(C)c3nc12` stands “inactive”.
For the compound `Cc1ccc(/C=C(\C#N)C(=O)Nc2cc(C)ccc2C)cc1`, the Potency result was “inactive”.
Under `CCCCOc1ccc(CN2C(=O)C(=O)c3cc(Br)cc(C)c32)cc1OC` stands “inactive”; under `O=C(COCc1cc(-c2ccc3c(c2)OCO3)on1)N1CCN(c2cccc(Cl)c2)CC1`, “inactive”.
As to `O=C(Nc1ccc2oc(-c3ccc(O)c(Br)c3)nc2c1)c1cc2ccccc2o1`, the Potency result is “inactive”.
For the compound `O=S(=O)(c1ccc(Br)cc1)c1nnn2c1nc(NC1CCCCCC1)c1sccc12`, the Potency result was “inactive”.
On to `CN(Cc1ccccc1)c1ncnc2onc(-c3ccc(F)cc3)c12`, for which the Potency entry was “inactive”.
Turning to `CCOc1ccccc1CNC(=O)c1ccc(-n2c(C)cc3c2CCC(C)C3)cc1` (centres undefined), the Potency entry is “inactive”.
`Fc1ccc(-c2nn(-c3ccccc3Cl)c3c2cnc2ccccc23)cc1`: the Potency entry was “inactive”.
Turning to `COc1ccc(CCN2C(=O)c3oc4cc(C)cc(C)c4c(=O)c3C2c2ccccc2F)cc1OC` (centres undefined), the Potency result was “inactive”.
Take `COc1ccc(CCNC(=O)CN2C(=O)COc3ccc(S(=O)(=O)N4CCCC4)cc32)cc1OC`: the Potency result was “inactive”.
As for `Cc1ccc(NC(=O)Cc2ccc(NC(=O)N3CCCCc4ccccc43)cc2)cc1`, the Potency entry was “inactive”.
Consider `COc1ccc(Cl)cc1NC(=O)CSc1nc(=O)[nH]c2c1CCCC2`, for which the Potency result is “inactive”.
As to `CCOc1ccccc1CNC(=O)c1ccc2c(c1)nc1n2CCC(C)C1` (centres undefined), the Potency result was “inactive”.
With `Cc1cccc(NC(=O)c2ccc(F)c(S(=O)(=O)N(C)C3CCCCC3)c2)c1`, the Potency entry was “inactive”.
In the case of `O=C(NC1CC(=O)N(c2ccc(Cl)cc2)C1)C1CCCC1` (centres undefined), the Potency entry is “inactive”.
Turning to `CCc1ccc(NC(=O)c2cnc3c(-c4ccccc4)c(C)nn3c2C)cc1`, the Potency result was “inactive”.
To `Cc1ccccc1-n1c(=O)c2ccccc2n(Cc2ccc(F)cc2)c1=O` belongs “inactive”.
Regarding `Cc1cccc(C(C)C)c1NC(=O)C(NS(=O)(=O)c1cccc2nsnc12)c1ccccc1` (centres undefined), the Potency result was “inactive”.
Take `Cc1ccc(-c2nn3c(=O)cc(CN4CCN(S(=O)(=O)c5ccc(Cl)cc5)CC4)nc3s2)cc1`: the Potency entry was “inactive”.
To `COc1ccc2c(c1)Cc1sc(NC(=O)c3ccccc3Br)nc1-2` belongs “inactive”; to `Cc1ccc(C)c(N2CCN(C(c3ccccc3)c3nnc(-c4ccccc4)o3)CC2)c1` (centres undefined), “inactive”; to `Cc1oc(-c2ccccc2)nc1Cn1c(SCc2cccc(C(F)(F)F)c2)nc2cccnc21`, “inactive”.
As to `Cc1cccc(Cc2c(C)nc3nc(SCc4ccccc4Cl)nn3c2C)c1`, the Potency entry was “inactive”.

The values above are taken from PubChem BioAssay AID1347069 (National Center for Advancing Translational Sciences (NCATS), 2019).
